Assay outcomes from PubChem.
A selection: hits, their analogues and other compounds. The true share with any hit is near 3.9%.
Eya2 inh: blocks the phosphatase activity of human Eya2 | O00167 | recombinant Eya2, OMFP fluorescence dephosphorylation (OMFP is methylfluorescein phosphate) | Potency, µM (top dose mostly 76.9 µM), for inactives: at the highest dose activity, negative = inhibition, usual class: inhibitors | 330,000 tested, 0.006% active; also: potency is read from the fitted curve at half-maximal effect; % is scaled to controls: 0 for no effect and ±100 for the full control effect
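Eya2 protein (added as 0.2 uM solution) was preincubated with compound for 10 min at ambient temperature in 50 mM HEPES pH 7.5, 50 mM NaCl, 5 uM MgCl2, 0.05% BSA, 1 mM DTT. OMFP (added at 50 uM) then reacted 10 min; fluorescence read at 485/525 nm.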
GALK inh: galactokinase (human) inhibition. P51570. Purified GALK, Kinase-Glo residual ATP luminescence. Potency, µM (series often up to 57.5 µM), without a hit: top-dose activity change, negative = inhibition, usual class: inhibitors. 270,000 tested, 0.007% active; also: potency is read from the fitted curve at half-maximal effect; % is scaled to controls: 0 for no effect and ±100 for the full control effect
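Galactose (100 uM) and ATP (35 uM) were turned over by 5 nM GALK for 1 h at RT. Kinase-Glo Plus then converted the remaining ATP into a luminescent signal.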
D1 agonist: activates the human D1 dopamine receptor. P21728. HEK293 T-REx D1 cells, calcium flux, agonist mode. activation, % at 2 µM. 360,000 tested, 1% active. AID 504660; in the data active = activation above about 30%; also: 0% is about no effect
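Tetracycline-induced HEK293 TREx D1 cells, force-coupled to calcium signalling, were dye-loaded with a no-wash calcium kit. Compound was pin-added after a 10 s baseline. Fluorescence was read kinetically at 1 cycle/s for 180 s, with calcium rises flagged as agonism.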
D1 potentiator: potentiators of human D1 dopamine receptor | potentiation, % at 10 µM | 360,000 tested, 0.036% active | AID 504651 | P21728 | HEK293 TREx D1 cells, calcium flux, dopamine EC20 potentiation; in the data active = potentiation above about 30%; also: 0% is about no effect
D1 antagonist: human D1 dopamine receptor antagonism. HEK293 TREx D1 cells, calcium flux, dopamine EC80; hits give low values. activity change, negative = inhibition, % at 10 µM. 360,000 tested, 3.2% active. AID 504652; in the data active = activity change below about -30%; also: % is scaled to controls: 0 for no effect and ±100 for the full control effect
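After overnight tetracycline induction at 30 C, force-coupled D1 HEK293 cells took up a no-wash calcium dye at room temperature. Compounds were added and monitored 180 s, and the response to EC80 dopamine was then recorded.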
USP2a block: USP2a (human) protease inhibition; USP2 core, Ub-CHOP2 coupled fluorogenic reporter, 485/531; Potency, µM (top dose mostly 38.3 µM), for the others: top-dose activity change, negative = inhibition, most hits filed as inhibitors; AID 463254; O75604; 330,000 tested, 0.01% active;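 also: potency is read from the fitted curve at half-maximal effect; plate controls were DMSO wells for no effect and full inhibition by NEM control for full effect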
Target sequence (O75604 whole entry, looked up): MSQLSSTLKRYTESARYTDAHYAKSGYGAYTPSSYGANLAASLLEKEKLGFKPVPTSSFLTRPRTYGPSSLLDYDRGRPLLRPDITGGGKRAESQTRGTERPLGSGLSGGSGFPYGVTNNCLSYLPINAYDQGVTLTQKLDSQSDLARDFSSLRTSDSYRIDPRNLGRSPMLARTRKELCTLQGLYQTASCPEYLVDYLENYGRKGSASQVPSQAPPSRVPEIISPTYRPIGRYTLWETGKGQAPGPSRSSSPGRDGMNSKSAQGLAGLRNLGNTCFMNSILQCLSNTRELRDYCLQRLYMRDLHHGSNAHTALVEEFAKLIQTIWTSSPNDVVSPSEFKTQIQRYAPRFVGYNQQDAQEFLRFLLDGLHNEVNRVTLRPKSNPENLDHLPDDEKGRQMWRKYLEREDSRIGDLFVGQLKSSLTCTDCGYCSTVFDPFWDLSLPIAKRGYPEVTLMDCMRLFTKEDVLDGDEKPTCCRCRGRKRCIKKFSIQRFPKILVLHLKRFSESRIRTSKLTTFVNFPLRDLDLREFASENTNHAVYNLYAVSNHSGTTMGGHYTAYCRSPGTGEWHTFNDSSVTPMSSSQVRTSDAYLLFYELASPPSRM
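Cell-free coupled assay: 10nM USP2 core preincubated 30min RT with compound in Tris-HCl pH 8.0/CaCl2/CHAPS buffer, then 25nM Ub-CHOP2 and 25nM reporter substrate; fluorescence (Ex 485/Em 531) read after 60min RT, normalized to NEM inhibition, concentration-response curves fitted.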
Active calls of the source: *. Unless noted, calls follow the shape of the dose curve; as a rule, active = well fitted inhibition curve with a large enough effect; inconclusive = small, poorly fitted or top-dose-only effect, or effect the other way; inactive = flat fitted curve, though single readings scatter.

How did Cc1ccc(S(=O)(=O)NCCc2csc(-c3cccc(F)c3)n2)cc1 do in these assays?
D1 agonist: 17.8; D1 potentiator: -2.5; D1 antagonist: -23.7

Results for O=C(Nc1cccc(Br)c1)N1CCC(CN2CCCCCC2)CC1 ?
D1 agonist: -0.1; D1 potentiator: -3.8; D1 antagonist: -1.3

Results for O=C(Nc1ccc(Cl)cc1)Nc1ccccc1NS(=O)(=O)c1cccs1 ?
Eya2 inh: 0.4%; GALK inh: 0.7%; D1 agonist: 20.7; D1 potentiator: -13.3; D1 antagonist: -33.0*; USP2a block: -0.5%

Results for Cn1c(=O)oc2cc(S(=O)(=O)N3CCC(C(=O)Nc4ccc(F)c(Cl)c4)CC3)ccc21 ?
D1 agonist: 3.5; D1 potentiator: -5.2; D1 antagonist: -52.3*

How did Cc1sc2c(c1C)c(=O)n(-c1ccc(Cl)cc1)c(=O)n2Cc1cc(=O)n2cc(Br)ccc2n1 do in these assays?
D1 agonist: 0.8; D1 potentiator: 2.8; D1 antagonist: 3.9

Results for O=[N+]([O-])c1cccc(NC(=S)NCCc2ccccc2)c1 ?
Eya2 inh: -11.5%; GALK inh: 0.3%; D1 agonist: 43.3*; D1 potentiator: -4.6; D1 antagonist: -2.2; USP2a block: -5.4%

What do the screens show for `COc1ccc(S(=O)(=O)NC2CCCCC2)cc1-n1cnnn1`?
Eya2 inh: -10.3%; GALK inh: 1.7%; D1 agonist: 0.1; D1 potentiator: -5.3; D1 antagonist: -2.6; USP2a block: 0.3%

What do the screens show for `CCOc1cc(CNCc2cccs2)cc(Br)c1OCC`?
Eya2 inh: 5.4%; D1 agonist: 0.7; D1 potentiator: 1.0; D1 antagonist: -2.1; USP2a block: 2.4%

What do the screens show for `Cc1cc2oc(C(=O)Nc3ccc(S(=O)(=O)N4CCCCCC4)cc3)cc(=O)c2cc1C`?
D1 agonist: 0.6; D1 potentiator: 1.1; D1 antagonist: 8.3

What do the screens show for `Cn1nnnc1SCCCNCc1ccccc1OCc1ccccc1Cl`?
D1 agonist: 119.3*; D1 potentiator: 3.0; D1 antagonist: -46.0*

What do the screens show for `Cc1cc(C)c(OCCN(C)C)c(Cl)c1`?
Eya2 inh: -2.9%; GALK inh: 7.4%; D1 agonist: 0.4; D1 potentiator: -0.3; D1 antagonist: -38.0*; USP2a block: -2.4%

How did Cn1c2ccsc2c2cnn(Cc3ccccc3F)c(=O)c21 do in these assays?
D1 agonist: 1.3; D1 potentiator: -2.9; D1 antagonist: -28.9

Results for Cc1ccccc1OCc1nc2ccccc2c(=O)n1/N=C/c1cn[nH]c1-c1ccccc1 ?
Eya2 inh: -9.2%; GALK inh: 1.4%; D1 agonist: 1.8; D1 potentiator: 1.8; D1 antagonist: 0.1; USP2a block: -12.6%

How did Cc1ccc(NC(=O)CSc2cn(CC(=O)N3CCCC3)c3ccccc23)cc1Cl do in these assays?
D1 agonist: 7.1; D1 potentiator: -6.2; D1 antagonist: 4.7

What do the screens show for `CCN(CC(=O)Nc1c(F)cccc1F)C(=O)c1ccc2c(=O)n3c(nc2c1)CCC3`?
Eya2 inh: -4.5%; D1 agonist: 0.3; D1 potentiator: -1.0; D1 antagonist: 0.1; USP2a block: 4.0%

How did COc1cc(/C=C(\C#N)c2ccccn2)cc(OC)c1O do in these assays?
Eya2 inh: 19.7%; GALK inh: -2.0%; D1 agonist: 38.0*; D1 potentiator: -0.9; D1 antagonist: 1.7; USP2a block: 11.8%

How did CC(C(=O)N(C)C1CCS(=O)(=O)C1)N1C(=O)/C(=C/c2ccc(F)cc2)SC1=S (configuration not stated) do in these assays?
Eya2 inh: 1.5%; GALK inh: -10.4%; D1 agonist: 11.7; D1 potentiator: -4.6; D1 antagonist: -41.6*; USP2a block: -0.1%

How did O=C(COC(=O)C1CC(=O)N(C2CCCCC2)C1)c1ccc(F)cc1 (configuration not stated) do in these assays?
Eya2 inh: 1.3%; GALK inh: -1.6%; D1 agonist: 6.7; D1 potentiator: -3.1; D1 antagonist: -12.1; USP2a block: -5.4%

How did Cc1noc(C)c1COC(=O)c1cnc(Cl)c(Cl)c1 do in these assays?
Eya2 inh: -6.6%; GALK inh: 7.8%; D1 agonist: 7.0; D1 potentiator: -4.3; D1 antagonist: -42.4*; USP2a block: 6.2%

How did Cc1nc(-c2cccnc2)sc1C(=O)Nc1cccc(C(F)(F)F)c1 do in these assays?
Eya2 inh: 0.3%; GALK inh: -5.8%; D1 agonist: 2.1; D1 potentiator: -2.7; D1 antagonist: 3.6; USP2a block: 0.8%

Results for COc1ccc(NC(=O)CN(C)C(=O)c2cccc(S(=O)(=O)N3CCN(C)CC3)c2)cc1 ?
Eya2 inh: -3.1%; D1 agonist: 0.2; D1 potentiator: -0.9; D1 antagonist: -10.5; USP2a block: 2.6%

What do the screens show for `COc1ccc(/C=C2\N=C(SC)N(c3ccccc3OC)C2=O)cc1`?
Eya2 inh: -2.3%; GALK inh: 3.5%; D1 agonist: 14.4; D1 potentiator: -7.7; D1 antagonist: -34.0*; USP2a block: -0.6%

Results for CCCOP(=O)(OCCC)C(Nc1ccc(C(C)C)cc1)c1ccc([N+](=O)[O-])cc1 (configuration not stated) ?
Eya2 inh: -18.5%; GALK inh: 2.2%; D1 agonist: 7.2; D1 potentiator: -8.1; D1 antagonist: -33.0*; USP2a block: -5.4%

Results for Cc1cc(C)cc(Cn2ncc3c4sc(C)cc4n(C)c3c2=O)c1 ?
D1 agonist: 2.0; D1 potentiator: -0.1; D1 antagonist: -6.2

How did COC(=O)c1[nH]c2cc(OC)ccc2c1NC(=O)CCN1CCN(Cc2ccc3c(c2)OCO3)CC1 do in these assays?
Eya2 inh: -20.2%; GALK inh: 0.5%; D1 agonist: 0.0; D1 potentiator: 12.8; D1 antagonist: -85.6*; USP2a block: -1.5%

Results for Cc1cc(NC(=O)CSc2nc3ccccc3n2CC(=O)N2CC(C)CC(C)C2)no1 (configuration not stated) ?
Eya2 inh: 16.9%; GALK inh: 1.4%; D1 agonist: -1.2; D1 potentiator: 0.7; D1 antagonist: -41.3*; USP2a block: 3.3%

How did O=C(NCC1CCCO1)c1ccc(OC2CCN(C(=O)C3CC3)CC2)cc1 (configuration not stated) do in these assays?
Eya2 inh: -3.6%; GALK inh: 7.9%; D1 agonist: 0.1; D1 potentiator: 2.7; D1 antagonist: -34.0*; USP2a block: 4.5%

How did CCOc1ccc(C2=NNC(c3cccs3)=Nc3ccc(OC)cc32)cc1OCC do in these assays?
Eya2 inh: 1.9%; GALK inh: -3.3%; D1 agonist: 1.3; D1 potentiator: -2.0; D1 antagonist: 5.7; USP2a block: 1.2%

How did CCc1cccc(NC(=O)c2oc3ccc4c(c3c2C)C(=O)CC(C)(C)O4)c1 do in these assays?
D1 agonist: 2.9; D1 potentiator: 1.4; D1 antagonist: -3.6
